Compound activity as filed in PubChem BioAssay.
HDAC3 inhib = human HDAC3 inhibition; O15379; recombinant HDAC3, fluorogenic peptide/trypsin coupled, fluorescence; inhibition, % at 8.3 µM; 0.15% of 320,000 active; in the data active means inhibition above about 26%, passing the limit was not always enough
Target sequence (O15379 whole entry, looked up): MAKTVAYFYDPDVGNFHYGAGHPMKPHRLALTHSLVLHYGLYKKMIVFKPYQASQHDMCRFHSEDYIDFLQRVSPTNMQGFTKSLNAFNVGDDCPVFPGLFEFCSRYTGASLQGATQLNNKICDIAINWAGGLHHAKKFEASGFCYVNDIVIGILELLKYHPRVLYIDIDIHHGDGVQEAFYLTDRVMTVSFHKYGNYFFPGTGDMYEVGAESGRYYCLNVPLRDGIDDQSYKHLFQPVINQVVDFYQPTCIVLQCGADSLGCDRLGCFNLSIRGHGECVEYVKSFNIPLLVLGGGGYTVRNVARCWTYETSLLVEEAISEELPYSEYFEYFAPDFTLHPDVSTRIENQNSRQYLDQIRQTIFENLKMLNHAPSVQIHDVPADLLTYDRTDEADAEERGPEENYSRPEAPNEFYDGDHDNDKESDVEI
LANA-H2A inh = blocks KSHV LANA binding to histone H2A/H2B; Q9QR71; cell-free LANA-H2A/H2B peptide, fluorescence polarization; inhibition, % (no concentration beside the values); 0.6% of 320,000 active; AID 2629; in the data active means inhibition mostly above about 10%, no sharp cut-off; inactive means mostly below about 6.7%
CR mimetic SO = lowers age-related superoxide in aged yeast cells. superoxide response (% of plate mean), % at 10 µM. 0.18% of 330,000 active. S. cerevisiae aged cells, superoxide DHE fluorescence; stronger effect = lower value;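 active means superoxide response under a set limit, about three screen SD below normal, cut at about 65% in these data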;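 further: yeast aged for seven days with compound at 30 °C before DHE staining; 100% = average MFI of all compound-treated wells on the plate with controls excluded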
HIF act = HIF pathway transcriptional activation. U2OS HRE-luciferase reporter, luminescence; normalized: DMSO 0%, desferrioxamine 100%. activation, % at 7.5 µM (by protocol). 0.32% of 300,000 active. AID 1910;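 active means mean activation of at least 10% of the iron chelator positive control signal, with at least half of replicates also reaching 10%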
An asterisk follows results filed as active; ? = inconclusive; · = no result shown; + = active, no number. This is a sample that favours compounds with a hit; in the whole collection about 1.2% have one here.

SMILES	HDAC3 inhib	LANA-H2A inh	CR mimetic SO	HIF act
COc1ccc(CN2CNc3nc4ccccc4n3C2)cc1	0	22*	113	0
COc1ccc(Cl)cc1NC(=O)c1cc(-c2ccccc2O)n[nH]1	-2	16*	88	0
C[C@H](NC(=O)c1ccc(Br)cc1)C(=O)NCc1ccc(S(N)(=O)=O)cc1	16	3	103	0
COc1cccc(-c2ncc3ccccc3c2COC(=O)N2CCCCC2)c1	-1	5	90	·
Cc1ccc(N(CC(=O)Nc2cc(Cl)ccc2Oc2ccccc2)S(C)(=O)=O)c(C)c1	17	-6	94	0
COc1ccccc1N1CCN(C(=O)c2cc(-c3ccc(C)cc3)on2)CC1	11	5	121	0
CCC1(C)N=C(N)Nc2nc3cc(C)c(C)cc3n21 (stereo unspecified)	·	0	64*	-15
Cc1nn(C)c(C)c1N1C(=O)c2cccc3c(N)ccc(c23)C1=O	2	133*	81	·
O=C(N/N=C(\c1ccccc1)c1cccnc1)c1cccc(F)c1	0	2	83	89*
Nc1ccc(-c2c3ccc(=O)cc-3oc3cc(O)ccc23)c(C(=O)O)c1	?	65*	180	·
COc1cccc(N2C(=O)C3NN=C(C(=O)CN4C(=O)c5ccccc5C4=O)C3C2=O)c1 (stereo unspecified)	2	0	102	0
CC(C)(C)C(=O)N1CCCC1C(=O)O (stereo unspecified)	-5	28*	99	0
Cc1ccc(/C=N/NC(=O)c2ccc(Br)o2)s1	4	-2	90	9.9*
CNc1nnc(SCC(=O)N2c3ccccc3NC(=O)CC2C)s1 (stereo unspecified)	-2	+	90	·
CCc1ccc(C(C)NC(=O)COC(=O)c2ccc(-n3cnnn3)cc2)cc1 (stereo unspecified)	4	2	104	·
CNC(=O)c1ccc(NC(=O)CC2SC(N3CCCC3)=NC2=O)cc1 (stereo unspecified)	0	50*	91	·
COc1cccc(C(=O)NC2CC3CCCC(C2)N3CC(=O)Nc2ccccc2)c1 (stereo unspecified)	6	-4	132	0
Cn1c(=O)c(C(=O)NCCO)c(O)c2ccccc21	1	9.6*	102	0
Nc1ccc(N=Nc2ccccc2O)c(N)c1	10	-3	129	3
O=C(/C=C/c1cn(-c2ccccc2)nc1-c1ccccc1)Nc1ccc(C(=O)O)cc1	3	2	121	16*
Oc1c(CN2CCOCC2)cc(COCc2ccccc2)c2cccnc12	12	0	102	53*
CC(NC(=O)c1ccc2c(c1)OCCO2)c1ccc(S(N)(=O)=O)cc1 (stereo unspecified)	3	-2	89	0
CCCn1ncc2c(Nc3ccc(C)c(C)c3)ncnc21	5	1	109	5
COc1ccc(N2CSC3=C(C#N)C(c4cc(OC)ccc4OC)CC(=O)N3C2)c(OC)c1 (stereo unspecified)	42*	-2	98	0
COC(=O)c1ccc(OC(=O)c2cccnc2SC)cc1	1	-1	96	0
SMILES	HDAC3 inhib	LANA-H2A inh	CR mimetic SO	HIF act
Cc1ncc(CN2CCC(CO)(CCc3ccccc3)CC2)s1	7	16*	85	0
O=S(=O)(c1ccc(F)cc1)c1nc(-c2ccccc2F)oc1N1CCCCC1	3	4	126	0
C[C@]12c3[nH]c4ccc(Cl)cc4c3CCN1C(=O)[C@@H](CC(=O)NCCC1=CCCCC1)C[C@@H]2C(=O)N1CCOCC1	·	·	114	·
c1coc(CN2CNc3nc4ccccc4n3C2)c1	3	-2	99	1
NCC1CCC(C(=O)Oc2ccc(CCC(=O)O)cc2)CC1 (stereo unspecified)	81*	-4	97	-1
CC(NC(=O)CN1C(=O)NC2(CCc3ccccc32)C1=O)c1ccccc1 (stereo unspecified)	·	·	99	·
CC(C)Sc1nc(N)c2c3c(sc2n1)CN(C)CC3	4	2	99	13*
CCOc1ccccc1Nc1nnc(SCC(=O)NC(=O)c2cccn2C)s1	1	16*	108	0
O=C1c2cccc3c(N4CCCCC4)ccc(c23)C(=O)N1c1ccccn1	-4	32*	101	1
O=C(CSc1n[nH]c(-c2ccccc2Cl)n1)NC1CCCCC1	0	-3	79	-33
Cn1cc(C(=O)N2CCCCCC2)c(=O)c2cc(S(=O)(=O)N3CCCCC3)ccc21	-1	-3	88	0
CCOC(=O)CC(=O)CSc1nc2sc(C)cc2c(=O)n1Cc1ccco1	6	4	96	0
O=C(NO)c1ccc(OC(F)F)cc1	73*	6	113	8
C/C(=N\Nc1nncc2ccccc12)c1ccc(C(C)(C)C)cc1	-3	-3	88	1
C=CC[C@@H](CC(=O)N(CCO)Cc1ccccc1)C(=O)N[C@@H](COC(=O)[C@@H](CC=C)Cc1ccc(F)cc1)Cc1ccccc1	35*	4	82	·
Cc1ccc(C)c(NC(=O)COC(=O)c2ccc3c(c2)OCCO3)c1	2	-2	118	·
Cc1ccc(NC(=O)c2cc3ccccc3oc2=N)cc1	·	-3	105	2
CCC(=O)c1ccc(OC(=O)c2cccs2)cc1	62*	-1	90	0
CC(C)n1c(-c2ccccc2)nc(=S)c2c1CCCC2	2	-1	94	0
CNC[C@H]1Oc2ccc(NC(=O)Cc3cn(C)c4ccccc34)cc2CC(=O)N([C@@H](C)CO)C[C@H]1C	2	16*	91	·
CCOc1ccc(S(=O)(=O)N2CCCCC2)cc1NC(=O)CN1C(=O)NC(C)(C2CC2)C1=O (stereo unspecified)	-1	-4	111	·
C[C@H]1CN([C@@H](C)CO)C(=O)c2cccc(NC(=O)c3ccc(-c4nccs4)cc3)c2O[C@@H]1CN(C)C(=O)NC1CCCCC1	9	1	106	·
COc1ccc(NC(=O)CSc2nc3c(c(=O)[nH]2)CCC3)cc1OC	2	-1	71	12*
CC(C)[C@]1(c2ccc(Cl)cc2)ON(c2ccccc2C(F)(F)F)C1=O	13	5	113	·
CCNc1nc(NCC)nc(N/N=C/c2ccc(N(C)C)cc2)n1	-4	65*	78	0
SMILES	HDAC3 inhib	LANA-H2A inh	CR mimetic SO	HIF act
C=CC[C@@H](CC(=O)N(CCO)Cc1ccccc1)C(=O)NC[C@@H](OC(=O)[C@@H](CC=C)Cc1ccc(F)cc1)c1ccccc1	-8	0	94	·
COc1ccccc1N1CCN(C(c2ccccn2)c2nnnn2C2CCCCC2)CC1 (stereo unspecified)	0	-5	96	-12
COC(=O)c1cc2n(n1)CCN(Cc1ccc(C)cc1)C2=O	-5	-1	101	0
c1ccc(-c2nnc(-c3ccccn3)nc2NC2CCCCC2)cc1	7	-2	90	472*
CCOCCCNc1nc2nc3ccc(C)cn3c(=O)c2cc1C(=O)NCC1CCCO1 (stereo unspecified)	-420	1	117	0
COCCCNC(=O)C(=O)Nc1cc2c3c(c1)CCC(=O)N3CCC2	1	0	121	1
CCOC(=O)COc1ccc(S(=O)(=O)NC2CC2)cc1	7	6	58*	-2
